Values joined by “and” are separate entries in the source; they are usually repeats but may differ in a detail not shown here. Identical values can stand only once. The whole screen tested about 5,500 compounds, of which about 2,000 (36%) were called active. Another 18% or so got no clear call; they are omitted. No stated cut-off is given here; in the data, active means normalized growth mostly below about 0.91 (no sharp cut-off); inconclusive means no clear call, values can overlap the other calls; inactive means mostly above about 0.92. The list shows a part of the results.
Test: chemical genetic growth profiling, strain panel (AID 1159580);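 further: tested at 20 µM; growth read once vehicle control cultures reached saturation at 30 °C; 1 = growth at the plate median or of vehicle wells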
Details: S. cerevisiae deletion strains, growth OD
[1] = locus YGR229C, strain SMI1, stronger effect = lower value
[2] = locus YMR307W, strain GAS1, stronger effect = lower value
[3] = locus YNL153C, strain GIM3, stronger effect = lower value

Measured: normalized growth

COc1cc2c(c(OC)c1OC)-c1ccc(OC)c(=O)cc1[C@@H](NC(C)=O)CC2
inactive: locus YAL013W, strain DEP1, stronger effect = lower value 1.02 | locus YAL021C, strain ccr4, stronger effect = lower value 1.01 | locus YAL026C, strain drs2, stronger effect = lower value 1 | locus YAL030W, strain snc1, stronger effect = lower value 0.988 | locus YBL061C, strain skt5, stronger effect = lower value 1 | locus YBR009C, strain hhf1, stronger effect = lower value 0.985 | locus YBR021W, strain FUR4, stronger effect = lower value 1.04 | locus YBR023C, strain chs3, stronger effect = lower value 0.998 | locus YBR171W, strain sec66, stronger effect = lower value 1.01 | locus YBR229C, strain ROT2, stronger effect = lower value 1.02 | locus YBR231C, strain swc5, stronger effect = lower value 1.02 | locus YBR279W, strain paf1, stronger effect = lower value 1 | locus YCL011C, strain gbp2, stronger effect = lower value 1 | locus YCL016C, strain dcc1, stronger effect = lower value 0.986 | locus YCL029C, strain bik1, stronger effect = lower value 1.03 | locus YCL069W, strain vba3, stronger effect = lower value 1 | locus YCR088W, strain abp1, stronger effect = lower value 1.01 | locus YDL005C, strain med2, stronger effect = lower value 1.01 | locus YDL035C, strain GPR1, stronger effect = lower value 1.02 | locus YDL040C, strain nat1, stronger effect = lower value 1.01 | locus YDL074C, strain BRE1, stronger effect = lower value 1.04 | locus YDL101C, strain DUN1, stronger effect = lower value 1.02 | locus YDL134C, strain PPH21, stronger effect = lower value 1.02 | locus YDL185W, strain tfp1, stronger effect = lower value 1.04 | locus YDL192W, strain arf1, stronger effect = lower value 1.02 | locus YDR001C, strain nth1, stronger effect = lower value 1.02 | locus YDR069C, strain doa4, stronger effect = lower value 1.04 | locus YDR101C, strain arx1, stronger effect = lower value 1.02 | locus YDR137W, strain rgp1, stronger effect = lower value 0.988 | locus YDR159W, strain sac3, stronger effect = lower value 0.999 | locus YDR162C, strain NBP2, stronger effect = lower value 1.03 | locus YDR195W, strain ref2 0.974 | locus YDR297W, strain sur2, stronger effect = lower value 1.01 | locus YDR318W, strain mcm21, stronger effect = lower value 1.03 | locus YDR334W, strain swr1, stronger effect = lower value 1.01 | locus YDR335W, strain msn5, stronger effect = lower value 0.998 | locus YDR388W, stronger effect = lower value 1.03 | locus YDR392W, strain spt3, stronger effect = lower value 0.968 | locus YDR502C, strain sam2, stronger effect = lower value 1.02 | locus YEL003W, strain gim4, stronger effect = lower value 1 | locus YEL037C, strain rad23, stronger effect = lower value 1.01 | locus YEL061C, strain CIN8 (second series), stronger effect = lower value 0.999 | locus YEL061C, strain CIN8, stronger effect = lower value 1.01 | locus YER015W, strain faa2, stronger effect = lower value 1.01 | locus YER016W, strain bim1, stronger effect = lower value 0.963 | locus YER110C, stronger effect = lower value 1.02 | locus YER111C, strain swi4, stronger effect = lower value 1.02 | locus YER155C, strain BEM2 (second series), stronger effect = lower value 1.02 | locus YER155C, strain BEM2, stronger effect = lower value 1.01 | locus YER167W, strain BCK2, stronger effect = lower value 1.02 | locus YFR010W, strain ubp6, stronger effect = lower value 1.01 | locus YGL078C, strain dbp3, stronger effect = lower value 1.03 | locus YGL086W, strain mad1, stronger effect = lower value 1.02 | locus YGL167C, strain pmr1, stronger effect = lower value 1.02 | locus YGL173C, strain kem1, stronger effect = lower value 1.03 | locus YGL227W, strain vid30, stronger effect = lower value 1.01 | locus YGL240W, strain doc1, stronger effect = lower value 1.03 | locus YGL248W, strain PDE1, stronger effect = lower value 1.03 | locus YGL253W, strain hxk2, stronger effect = lower value 1 | locus YGR078C, strain PAC10, stronger effect = lower value 1.03 | locus YGR135W, strain pre9, stronger effect = lower value 1.03 | [1] 1.02 | locus YGR252W, strain gcn5, stronger effect = lower value 1.07 | locus YHR013C, strain ard1, stronger effect = lower value 0.986 | locus YHR027C, strain rpn1, stronger effect = lower value 1.01 | locus YHR030C, strain SLT2, stronger effect = lower value 1.01 and 1.04 | locus YHR079C, strain IRE1 (second series), stronger effect = lower value 1.04 | locus YHR079C, strain IRE1, stronger effect = lower value 1.04 | locus YHR094C, strain hxt1, stronger effect = lower value 1.02 | locus YHR129C, strain ARP1, stronger effect = lower value 1.01 | locus YHR142W, strain chs7, stronger effect = lower value 0.996 | locus YHR200W, strain rpn10, stronger effect = lower value 1.03 | locus YIL066C, strain RNR3, stronger effect = lower value 1.02 | locus YIL073C, strain SPO22, stronger effect = lower value 1.04 | locus YIL125W, strain kgd1, stronger effect = lower value 1.03 | locus YIR030C, strain dcg1, stronger effect = lower value 1.04 | locus YJL092W, strain hpr5, stronger effect = lower value 1.01 | locus YJL095W, strain BCK1 (second series), stronger effect = lower value 1 | locus YJL095W, strain BCK1, stronger effect = lower value 1.04 and 1.02 | locus YJL115W, strain asf1, stronger effect = lower value 1.02 | locus YJL129C, strain trk1, stronger effect = lower value 1.01 | locus YJL134W, strain LCB3, stronger effect = lower value 1.02 | locus YJL154C, strain vps35, stronger effect = lower value 0.995 | locus YJL164C, strain tpk1, stronger effect = lower value 0.984 | locus YJL166W, strain qcr8, stronger effect = lower value 1.02 | locus YJL168C, strain set2, stronger effect = lower value 1.02 | locus YJL187C, strain SWE1 (second series), stronger effect = lower value 1.03 | locus YJR043C, strain POL32, stronger effect = lower value 1 | locus YJR066W, strain TOR1, stronger effect = lower value 0.988 | locus YJR075W, strain HOC1, stronger effect = lower value 1.02 | locus YKL009W, strain mrt4, stronger effect = lower value 1.01 | locus YKL068W, stronger effect = lower value 1.03 | locus YKL085W, strain MDH1 (second series), stronger effect = lower value 1.06 | locus YKL085W, strain MDH1, stronger effect = lower value 1.06 | locus YKL160W, strain elf1, stronger effect = lower value 1.02 | locus YKL190W, strain CNB1, stronger effect = lower value 1.01 | locus YKR001C, strain vps1, stronger effect = lower value 1.03 | locus YKR026C, strain gcn3, stronger effect = lower value 1.06 | locus YKR091W, strain srl3, stronger effect = lower value 0.985 | locus YLL001W, strain dnm1, stronger effect = lower value 1.01 | locus YLL026W, stronger effect = lower value 0.991 | locus YLL041C, strain sdh2, stronger effect = lower value 1.01 | locus YLR027C, strain aat2, stronger effect = lower value 1.01 | locus YLR039C, strain RIC1, stronger effect = lower value 1.05 | locus YLR058C, strain SHM2, stronger effect = lower value 1.03 | locus YLR102C, strain apc9, stronger effect = lower value 1.03 | locus YLR113W, strain HOG1, stronger effect = lower value 1.04 | locus YLR221C, strain rsa3, stronger effect = lower value 0.997 | locus YLR258W, strain gsy2, stronger effect = lower value 1.01 | locus YLR262C, strain YPT6 (second series), stronger effect = lower value 1.04 | locus YLR262C, strain YPT6, stronger effect = lower value 1.04 | locus YLR268W, strain sec22, stronger effect = lower value 1.04 | locus YLR320W, strain mms22, stronger effect = lower value 1.01 | locus YLR330W, strain CHS5, stronger effect = lower value 1.02 | locus YLR342W, strain FKS1 (second series), stronger effect = lower value 1.03 | locus YLR342W, strain FKS1, stronger effect = lower value 1.01 | locus YLR357W, strain rsc2, stronger effect = lower value 1.02 | locus YLR370C, strain arc18, stronger effect = lower value 1.01 | locus YLR371W, strain rom2, stronger effect = lower value 1.03 | locus YLR384C, strain iki3, stronger effect = lower value 1.02 | locus YLR418C, strain cdc73, stronger effect = lower value 1.06 | locus YML016C, strain PPZ1, stronger effect = lower value 1.03 | locus YML032C, strain rad52, stronger effect = lower value 1.02 | locus YML120C, strain ndi1, stronger effect = lower value 1.02 | locus YML124C, strain tub3, stronger effect = lower value 1.03 | locus YMR058W, strain fet3, stronger effect = lower value 1.01 | locus YMR078C, strain ctf18, stronger effect = lower value 1.04 | locus YMR125W, strain sto1, stronger effect = lower value 1.01 | locus YMR129W, stronger effect = lower value 1.02 | locus YMR205C, strain PFK2, stronger effect = lower value 1 | locus YMR223W, strain ubp8, stronger effect = lower value 1.04 | locus YMR231W, strain pep5, stronger effect = lower value 1.01 | [2] 0.99 | locus YNL067W, strain RPL9B, stronger effect = lower value 1.03 | locus YNL071W, strain lat1, stronger effect = lower value 1 | locus YNL128W, strain TEP1, stronger effect = lower value 1.03 | [3] 1.02 | locus YNL183C, strain NPR1, stronger effect = lower value 0.99 | locus YNL209W, strain ssb2, stronger effect = lower value 1 | locus YNL233W, strain BNI4, stronger effect = lower value 1.02 | locus YNL248C, strain rpa49, stronger effect = lower value 0.947 | locus YNL250W, strain rad50, stronger effect = lower value 1 | locus YNL271C, strain bni1, stronger effect = lower value 1.04 | locus YNL298W, strain CLA4, stronger effect = lower value 1.03 | locus YNL307C, strain MCK1, stronger effect = lower value 1.03 | locus YNL322C, strain KRE1 (second series), stronger effect = lower value 1.02 | locus YNR049C, strain mso1, stronger effect = lower value 1.03 | locus YNR052C, strain pop2, stronger effect = lower value 1.02 | locus YOL012C, strain htz1 0.756 | locus YOL147C, strain pex11, stronger effect = lower value 1.04 | locus YOR001W, strain rrp6, stronger effect = lower value 1.02 | locus YOR061W, strain CKA2, stronger effect = lower value 1.03 | locus YOR069W, strain VPS5, stronger effect = lower value 1.01 | locus YOR070C, strain gyp1, stronger effect = lower value 0.995 | locus YOR080W, strain dia2, stronger effect = lower value 1.02 | locus YOR083W, strain WHI5, stronger effect = lower value 1.02 | locus YOR106W, strain vam3, stronger effect = lower value 1.03 | locus YOR136W, strain idh2, stronger effect = lower value 1.02 | locus YOR144C, strain elg1, stronger effect = lower value 1.03 | locus YOR184W, strain ser1, stronger effect = lower value 1.04 | locus YOR231W, strain MKK1, stronger effect = lower value 1.03 | locus YOR265W, strain rbl2, stronger effect = lower value 1.01 | locus YOR270C, strain vph1, stronger effect = lower value 1.01 | locus YOR290C, strain snf2, stronger effect = lower value 1.01 | locus YOR316C, strain cot1, stronger effect = lower value 1.04 | locus YPL051W, strain arl3, stronger effect = lower value 1.02 | locus YPL055C, strain LGE1, stronger effect = lower value 1.04 | locus YPL078C, strain atp4, stronger effect = lower value 1.02 | locus YPL106C, strain sse1, stronger effect = lower value 0.989 | locus YPL240C, strain hsp82, stronger effect = lower value 1 | locus YPL241C, strain CIN2, stronger effect = lower value 1.01 | locus YPL256C, strain CLN2, stronger effect = lower value 1.12 | locus YPR119W, strain clb2, stronger effect = lower value 1.03 | locus YPR141C, strain kar3, stronger effect = lower value 1.05 | locus YPR163C, strain tif3, stronger effect = lower value 1.04 | locus YPR167C, strain met16, stronger effect = lower value 1.04 | strain wtn01, stronger effect = lower value 1.01

COc1cc2c(c(OC)c1OC)-c1ccc(OC)c(=O)cc1C(NC(C)=O)CC2 (stereo not drawn)
inactive: locus YAL040C, strain CLN3, stronger effect = lower value 0.95 | locus YDR150W, strain NUM1, stronger effect = lower value 1.03 | locus YDR363W, strain ESC2, stronger effect = lower value 1 | locus YER002W, strain NOP16, stronger effect = lower value 1.01 | [1] 1 | [2] 0.984 | [3] 1.06 | locus YNL175C, strain NOP13, stronger effect = lower value 1.01 | locus YNL197C, strain WHI3, stronger effect = lower value 1.01 | locus YNL224C, strain SQS1, stronger effect = lower value 1 | locus YOR083W, strain WHI5 (second series), stronger effect = lower value 1.02

— PubChem BioAssay AID1159580 (chemical genetic matrix, 2015)
